Bioassay records as filed in PubChem BioAssay.
This is a sample that favours compounds with a hit; in the whole collection about 19% have one here.
ELG1 DNA repair: inhibitors of ELG1-dependent DNA repair in HEK293T cells. 2.3% of 330,000 active. HEK293T ELG1-luciferase reporter, luminescence, 16 h; DNA damage induced by 5-fluorouridine. Potency, µM (series often up to 46.1 µM), for inactives: at the top dose activity change, negative = inhibition, most hits filed as inhibitors; further: potency means the concentration at half of the fitted maximal effect; nearly all actives have a fitted effect of over 55% in size
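Quantitative HTS, concentration-response format. 2,000 cells/well co-treated with 5-fluorouridine and compound, 16 hr in 5% CO2 at 37 °C; ONE-Glo luminescence read after 30 min.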
HT1080 IDH1KD tx: toxicity to HT-1080 IDH1 knockdown cells (counter line) | HT-1080 IDH1 knockdown viability, ATP luminescence, 48 h | 2% of 360,000 active | Potency, µM (titrated, usually from 46.1 µM), without a hit: at the top dose activity, negative = toxicity, hits mostly cytotoxic;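 further: potency means the concentration at half of the fitted maximal effect; 0% = DMSO wells and -100% = cell-free medium wells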
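% activity derives from luminescence (CellTiter-Glo), normalised to DMSO and no-cell wells. HT-1080-IDH1KD cells, 750/well, had 48 h compound exposure at 37 °C.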
IL1B secr inh: inhibitors of inflammasome signaling (IL-1 beta secretion) | THP-1 LPS/ATP IL-1B secretion, AlphaLISA, 16 h; hits give low values | activity change, % at 57.5 µM | 4.7% of 360,000 active; in the data active means activity change below about -50%; inconclusive means mostly about -30% to -49%
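THP-1 cells pretreated 1 hr with compounds (up to 57.5 uM final), then stimulated with LPS (250 ng/mL final) plus ATP (1.25 mM final); secreted IL-1B measured by AlphaLISA after 16 hr, decreased signal indicating inhibition.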
DT40 TDP1 no CPT: qHTS for Inhibitors of human tyrosyl-DNA phosphodiesterase 1 (TDP1): qHTS in cells in absence of CPT; Potency, µM (highest dose often 46.2 µM), inactives show at the top dose activity change, negative = growth inhibition, actives largely listed as inhibitors; DT40 Tdp1-/- hTDP1 cells, no CPT, ATP luminescence, 48 h; 15% of 420,000 active; AID 686978, 2013; further: potency means the concentration at half of the fitted maximal effect; nearly all actives have a fitted effect of over 55% in size
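Readout: luminescence from CellTiter-Glo after 30 min in the dark at RT. Cells: DT40 Tdp1-/- with stable hTDP1, 400/well. Exposure: compounds alone, ≥48 hr, 37 °C.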
HT1080-NT tox: kills 2HG-producing HT-1080-NT fibrosarcoma cells; HT-1080-NT fibrosarcoma viability, CellTiter-Glo ATP luminescence, 48 h; Potency, µM (highest dose often 46.1 µM), for the others: at the top dose activity, negative = less viability, usual class: cytotoxic; 1.6% of 360,000 active; AID 686970;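 further: NT is the 2HG producing partner of a matched IDH1 knockdown line; potency means the concentration at half of the fitted maximal effect; 0% = DMSO-treated cells and -100% = media-only wells without cells; nearly all actives have a fitted effect of over 55% in size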
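Fibrosarcoma NT cells, 750 per well in 5% FBS RPMI, were exposed to compound for 48 hours. Viability: CellTiter-Glo luminescence.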
TDP1 cell CPT: growth inhibition of DT40 Tdp1-/-;hTDP1 cells with camptothecin (screen for TDP1 inhibitors); chicken DT40 Tdp1-/-;hTDP1 cells + 20 nM CPT, ATP luminescence, 48 h; Potency, µM (titrated, usually from 46.2 µM), for inactives: top-dose activity change, negative = growth inhibition, usual class: inhibitors; 12% of 420,000 active; further: potency means the concentration at half of the fitted maximal effect; nearly all actives have a fitted effect of over 55% in size
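Chicken DT40 Tdp1-/- cells complemented with human TDP1, 400 cells/well, exposed to compounds plus 20 nM camptothecin for at least 48 h at 37 C; viability read as ATP content by CellTiter-Glo luminescence.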
An asterisk follows results filed as active; ? = inconclusive; · = no result shown; [ ] = remark or other dose. Unless noted, the call rests on the fitted dose curve; in most records, active means well fitted curve in the direction sought with a large enough effect; inconclusive means small, poorly fitted or top-dose-only effect, or another doubt; inactive means no such curve, though single readings can be large; an effect the other way counts as inactive or inconclusive. Unless noted, on the % scale 0 is the no-effect control and ±100 the full control effect.

SMILES | ELG1 DNA repair | HT1080 IDH1KD tx | IL1B secr inh | DT40 TDP1 no CPT | HT1080-NT tox | TDP1 cell CPT
Cc1cc(Cl)c2oc(C(=O)N(C)CCCN3CCOCC3)c(C)c2c1 | ? | -4% | 0 | 16µM* | -29% | ?
CN(C(=O)COC(=O)c1ccccc1Nc1ccccc1)c1c(N)n(Cc2ccccc2)c(=O)[nH]c1=O | -26% | ? | -63* | 16µM* | ? | ?
COc1ccc(NC(=O)C2CCC(CNS(=O)(=O)c3cccc4nsnc34)CC2)cc1OC (stereo not given) | · | · | · | 16µM* | · | ?
CC(C)(C)c1ccc(OCCCNCc2ccccc2)cc1 | -5% | -4% | -102* | ? | -8% | ?
CCOC(=O)C1=C(CS(=O)(=O)c2ccc(C)cc2)NC(=O)NC1c1ccc(C(C)C)cc1 (stereo not given) | · | · | · | 12µM* | · | 18µM*
CCOC(=O)/C(C#N)=C/c1c(N2CCN(C)CC2)nc2ccccn2c1=O | -2% | 4% | -14 | -14% | 3% | 5%
CC(C)CNC(=S)N(CCCO)Cc1cc2cc3c(cc2[nH]c1=O)OCO3 | ? | 4% | -6 | -20% | 0% | ?
O=C(Nc1ccccc1)N1CC[C@@]2(CCCN(C(=O)c3cnccn3)C2)C1 | · | · | · | -4% | · | -7%
O=C(Nc1cccc(CNCCc2c[nH]c3ccccc23)c1)c1ccccc1Cl | 16% | ? | ? | 18µM* | ? | ?
COCC(C)NC(C(=O)Nc1ccc(Cl)c([N+](=O)[O-])c1)c1ccccc1 (stereo not given) | 0% | -6% | 10 | -27% | -1% | -11%
Cc1ccc(-n2ncc3c(SCC(N)=O)ncnc32)cc1C | ? | -7% | -2 | ? | -4% | ?
O=C(Nc1cc(Cl)ccc1Cl)N1CCN(C(=O)Nc2cc(Cl)ccc2Cl)CC1 | · | 2% | 9 | ? | 1% | ?
COc1cc2sc3ccc(-c4ccc(N(C)C)nc4)cc3c(=O)c2cc1OC | · | 17% | 21 | 5.8µM* | 11% | 5.8µM*
CCc1nnc(N2C(=N)SCC2=O)s1 | 9% | 12% | 10 | ? | 21% | 8%
COc1cccc(/C=N/NC(=O)c2cnn(-c3ccccc3)c2N)c1 | ? | -7% | 55 | 21µM* | 5% | ?
COc1cc(-c2nn3c(-c4ccccn4)nnc3s2)cc(OC)c1OC | -30% | · | · | · | · | ·
O=C(Cn1ncc(Cl)c(Cl)c1=O)N1CCc2ccccc21 | ? | 2.9µM* | -109* | 6.5µM* | 4.6µM* | 4.6µM*
O=C(NCc1ccccc1)C(c1cccc2ccccc12)n1c(=O)c(-c2cc3ccccc3[nH]2)nc2ccccc21 (stereo not given) | · | -12% | 55 | ? | -2% | 15µM*
Cc1oc(-c2ccccc2F)nc1CSCC(=O)NCCc1ccccc1 | · | · | · | 18µM* | · | 13µM*
C/C(=N\NC(=O)c1c(Cl)c(C)nn1C)c1ccc(NC(=O)C2CCC2)cc1 | -20% | 0.82µM* | 101 | 0.37µM* | 1.6µM* | 0.65µM*
Cc1ccc(-n2ncc3c(Nc4cccc(C(F)(F)F)c4)ncnc32)cc1C | · | · | · | ? | · | 21µM*
CCC1=C(Nc2ccccc2)COC1=O | · | -6% | -9 | ? | -1% | -3%
Cc1ccccc1Cn1nnc(-c2ccc(F)cc2)n1 | ? | 2% | 24 | 24% | 12% | -25%
CC(C)C(NC(=O)c1ccc(F)cc1)C(=O)N1CCN(c2ccccn2)CC1 (stereo not given) | ? | 2% | -5 | ? | -6%[9.24 µM] | ?
N#Cc1nc(COc2ccc(Cl)cc2Cl)oc1N1CCN(c2ccccc2)CC1 | 10% | 14% | -19 | ? | -2% | ?
SMILES | ELG1 DNA repair | HT1080 IDH1KD tx | IL1B secr inh | DT40 TDP1 no CPT | HT1080-NT tox | TDP1 cell CPT
COc1cccc(NC(=O)C2CCCN(S(=O)(=O)c3c(C)nn(C)c3C)C2)c1 (stereo not given) | · | · | · | 15µM* | · | ?
COC(=O)Cn1c(SCCOc2ccccc2OC)nc2ccccc21 | · | · | · | -23% | · | -24%
COc1ccc2cc(CCOC3CCCCO3)ncc2c1 (stereo not given) | ? | 2% | 1 | ? | 4% | -26%
O=[N+]([O-])c1cc(Br)c(OCc2nnc(-c3ccccc3)o2)c(Br)c1 | 0% | -2% | -13 | ? | 1% | -30%
CSCC[C@H](NC(=O)N1CCn2c1nc1ccccc12)C(=O)NCc1ccc(C)cc1 | -5% | -12% | 7 | ? | -1% | ?
Cc1cc(C(=O)NC2CCCc3c2cnn3-c2ccc(C(C)(C)C)cc2)nn1C (stereo not given) | -24% | -16% | 5 | 16µM* | 13µM* | 8.2µM*
CC(C)(CNC(=O)c1sc2cc(Cl)ccc2c1Cl)N1CCOCC1 | ? | 1% | ? | 16µM* | -10% | 16µM*
Cc1cccc(NC(=O)NCCCCc2ccccc2)c1 | ? | 1% | -18 | -12% | 14% | -21%
O=C(Cn1nnc2c(cnn2-c2ccccc2)c1=O)NCc1cccs1 | 0% | ? | 18 | 23µM* | ? | ?
O=C(Nc1cccc(-c2cccc(Cl)c2)c1)C1CCN(Cc2nccs2)CC1 | · | ? | -26 | 5.8µM* | -23% | 9.2µM*
COc1ccc2[nH]cc(CCNS(=O)(=O)Cc3ccccc3)c2c1 | -18% | 0% | -10 | ? | -6% | 2%
Cc1c(-c2ccccc2)oc2c(C(=O)OCC(=O)Nc3ccc(C(N)=O)cc3)cccc2c1=O | ? | 10% | 1 | ? | 6% | ?
COc1ccc(CN(C)CC2CCCN(CCc3ccc(F)cc3)C2)cc1OC (stereo not given) | -18% | -21% | ? | 23µM* | ? | 16µM*
